Screening data (PubChem BioAssay)
Pf apPOL block = Pf-apPOL DNA polymerase inhibition. actives 0.25% (n = 210,000). AID 1794808. inhibition, % at 10 µM. Recombinant Pf-apPOL, molecular beacon fluorescence, 1.5 h
mHTT-CaM PPI inh = disrupts binding of mutant huntingtin to calmodulin; P42858; AlphaScreen His-mHTT/GST-CaM binding, luminescence; inhibition, % at 15 µM; actives 3.6% (n = 190,000); AID 1671202;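 note: 0% = both proteins with DMSO and 100% = one protein alone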
Active calls of the source: *; . = not tested or not shown; ! = not active in a repeat. The sample as a whole holds a higher share of hits than the screen did. Cut-off read from the data, not from the text of the source: active = inhibition above about 50%; inactive = the rest.

SMILES	Pf apPOL block	mHTT-CaM PPI inh
CSc1ccccc1-c1nnc(NC(=O)CCOc2ccccc2)o1	0	-2
O=C(Cc1ccccc1)Nc1ccccc1NC(=O)Cc1ccccc1	-7	2
O=C1NC(=O)C2C3C=CC(C3=C(c3ccccc3)c3ccccc3)C12 (stereo not drawn)	-2	57*
COc1cccc(C2C3=C(Nc4ncnn42)c2ccccc2OC3c2ccc(OC)c(OC)c2)c1 (stereo not drawn)	-5	32
O=C1NC(=S)N/C1=C/c1ccc(-c2ccc3c(c2)C(=O)NC3=O)o1	.	55*
Cc1cc2c3c(c(Br)cc(S(=O)(=O)O)c3n1)C(=O)c1ccccc1-2	2	99*
COc1cc(/C=C/C(=O)Nc2ccc3nc(N4CCN(C)CC4)cc(C)c3c2)cc(OC)c1OC	-4	21
COc1ccc(-c2coc3c(C)c4oc(=O)c5c(c4cc23)CCC5)cc1	-4	2
CC1=NN(c2ccc(I)cc2)C(=O)/C1=C/c1ccc(N(C)C)cc1	-1	57*
CCCCC(=O)NC(c1ccccc1OC)c1cc(Cl)c2cccnc2c1O (stereo not drawn)	-11	7
COc1cccc(NC(=O)N2CC3CCCN3c3ccccc32)c1 (stereo not drawn)	-3	73*
Cc1cc(C)nc(SCCCn2c(=O)[nH]c3ccccc32)n1	-2	18
CCNC(=O)C1CCCN1C(=O)c1ccccc1 (stereo not drawn)	-3	1
O=C(Nc1ccccc1)O[C@@H]1C[C@H]2C[C@@H]1[C@H]1CCCCN1[C@H]2Cc1ccccc1	-6	-3
O=c1c(C=NCCCO)c(CSc2ccc(Cl)cc2)[nH]n1-c1nc2ccccc2s1	6	56*
COc1cc(SC)ccc1C(=O)n1nnc2ccccc21	-8	91*
COc1ccc(NC(=O)CC2CCC2)cc1	5	-6
Cc1onc(-c2c(Cl)cccc2Cl)c1C(=O)N1CCN(c2nc(-c3cccs3)ns2)CC1	-15	.
CCC(C)(C)C1CCc2c(sc(N)c2C#N)C1 (stereo not drawn)	97*	.
O=C(O)c1ccccc1C(=O)c1ccc(N2CCCCC2)c([N+](=O)[O-])c1	-10	3
O=C(c1ccccc1Br)N1CCN(c2cccc(Cl)c2)CC1	3	64*!
N#CC1=C(SCC(=O)Nc2ccccc2)NC(=O)CC1c1ccc(F)cc1 (stereo not drawn)	-6	-2
COc1cc(NS(=O)(=O)c2ccc(NC(=O)c3ccccc3)cc2)ncn1	2	3
CSC1=N/C(=C\c2cc(Br)ccc2OCC(=O)O)C(=O)S1	-3	68*
O=C(Cn1ccc2ccccc21)N1CCN(c2ccc(-c3ccccn3)nn2)CC1	0	45
SMILES	Pf apPOL block	mHTT-CaM PPI inh
NC(=O)C1CCN(c2ccc3cccc(OCc4ccccc4Cl)c3n2)CC1	1	23
O=C(Nc1cnc2ccccc2c1)c1cnc(N2CCN(c3ncccn3)CC2)c2ccccc12	-1	6
O=C(Nc1ccc(Nc2ccc(-n3cccn3)nn2)cc1)c1ncccn1	-1	91*
CC(=O)Nc1ccc2nc(-c3ccc(-c4nc5ccc(NC(C)=O)cc5[nH]4)cc3)[nH]c2c1	35	.
CN1C(=O)CC(C(=O)O)SC1=Nc1ccc(Br)cc1 (stereo not drawn)	8	2
COc1ccc(-c2coc3c4c(ccc3c2=O)OCN(C2CCCCC2)C4)cc1	-27	14
Cc1c(C)n(CC(O)CN2CCN(Cc3ccccc3)CC2)c2ccccc12 (stereo not drawn)	7	21
CCOc1ccc(OCC)c(S(=O)(=O)NCCCN2CCOCC2)c1	-4	7
COc1cccc(C2N(c3ccc(Cl)c(Cl)c3)C(=O)C3CCCN32)c1OC (stereo not drawn)	-4	100*
Cc1cccc(C(=O)NC(Nc2ccc([N+](=O)[O-])cc2)C(Cl)(Cl)Cl)c1 (stereo not drawn)	-1	38
O=C(CN1CCN(C(=O)CCSc2ccccc2)CC1)c1cccs1	-10	-8
COc1ccc(-c2nc(C(=O)NC3CC3)cs2)c(Cl)c1	94*	2
CCN1CCC2(CC1)N=C(c1ccccc1O)CC(c1ccc(Cl)cc1)N2 (stereo not drawn)	-2	60*
CC(=Cc1ccccc1)C=C1SC(=S)N(C2CC(=O)N(CCCCCC(=O)O)C2=O)C1=O (stereo not drawn)	-94	53*
COc1ccc(C2=NN3C(C2)c2cc(OC)ccc2OC3c2cc(OC)c(OC)c(OC)c2)cc1 (stereo not drawn)	-16	59*
Cc1nn(C(=O)c2ccncc2)c(C)c1Sc1ccc(Br)cc1	9	3
O=[N+]([O-])c1cccc(/C=C/c2ccc3ccccc3n2)c1	-4	1
CCS(CC)=NS(=O)(=O)c1ccc([N+](=O)[O-])cc1	-6	.
CCc1ccc(C2CC(c3ccccc3OC)n3ncnc3N2)cc1 (stereo not drawn)	3	1
O=S(=O)(Nc1cccc2cccnc12)c1cc(Cl)c(Cl)cc1Cl	-75	.
COc1ccc(CC(=O)N2CCc3ccccc3C2)cc1	-5	4
CCn1c(=O)c(-c2ccc(C(=O)NC(C)(C)C)cc2)nc2ccccc21	-1	0
O=C(Nc1cccc2c1C(=O)NC2=O)c1ccc(Cl)s1	1	100*
O=C(CSc1cn(Cc2ccc(F)cc2)c2ccccc12)N1CCCCC1	3	31
COc1cccc(CNC(=O)N2CC3CCCN3c3ccccc32)c1 (stereo not drawn)	0	66*
SMILES	Pf apPOL block	mHTT-CaM PPI inh
O=C(Nc1nc(-c2cc([N+](=O)[O-])cs2)cs1)c1cc(-c2ccco2)on1	4	-10
Cc1cccc(CNC(=O)C2CCN(c3cncnc3N3CCCC3)CC2)c1	8	22
CS(=O)(=O)N1N=C(c2c(-c3ccccc3)c3cc(Cl)ccc3[nH]c2=O)CC1c1ccccc1 (stereo not drawn)	0	67*
COc1ccc(OC)c(/C=C2/C(=N)N3N=C(C(F)(F)F)SC3=NC2=O)c1	-1	4
COc1cccc(C(=O)Nc2ccccc2C(C)C)c1	-1	-9
Cc1cc(C(c2ccccc2)c2cc(C)c(N)c(C)c2)cc(C)c1N	-4	80*
Cc1c(-c2noc(C(=O)N3CCC(C)CC3)n2)oc2ccccc12	0	-41
CCn1cc2c3c(cccc31)CN(C(=O)Nc1cccc(F)c1C)CC2	1	-3
COc1ccccc1Cn1c(SCC#N)nc2ccc(Br)cc2c1=O	-1	-8
Fc1ccc(C2=CC(c3ccccc3OC(F)F)n3ncnc3N2)cc1 (stereo not drawn)	-6	10
COc1cc(C(=O)Nc2c3c(nn2-c2cccc(C)c2C)CSC3)cc(OC)c1OC	0	3
O=C1CN(C(=O)c2ccccc2C(F)(F)F)C(c2ccccc2)c2cc(Cl)ccc2N1 (stereo not drawn)	-3	38
O=S(=O)(c1ccc2[nH]c3c(c2c1)CCCCC3)N1CCC2(CC1)OCCO2	-1	58*
Cc1ccc(N2CCN(S(=O)(=O)c3ccc(Cl)c(Cl)c3)CC2)nn1	-8	-10
Cc1cc(C)c(S(=O)(=O)NCCC2CCN(C(=O)c3ccccc3)CC2)cc1C	-2	64*
Cc1oc2ccn(Cc3ccc(F)cc3)c(=O)c2c1C(=O)N1CCCCC1	1	59*
O=C(c1cccc([N+](=O)[O-])c1)N1CCN(c2cccc(Cl)c2Cl)CC1	-1	74*
COc1ccccc1-c1cc(C(=O)NCc2ccccn2)n(C)n1	-21	100*
c1ccc(-c2nnn(Cc3nnc4n3CCCCC4)n2)cc1	8	1
COc1ccc(NC(NC(=O)c2cccc(Cl)c2)C(Cl)(Cl)Cl)cc1 (stereo not drawn)	-6	65*
Cc1ccccc1-n1nc2c(c1NC(=O)c1cccc(C(F)(F)F)c1)CSC2	-9	100*
CCCOc1ccc(/C=C2/C(=O)ON=C2C)cc1Cl	9	58*
COc1cc(CN2CCc3nc(Nc4ccc(F)cc4)ncc3C2)ccc1OC(C)C	-5	95*
CCN(CC)CCN1C(=O)C(O)=C(C(C)=O)C1c1ccccc1[N+](=O)[O-] (stereo not drawn)	-16	2
